# Source: the supplement of paper PMC8728848
# This is one part of a sample in which the strongest signals are shown more often than they occur.
# B1: Neuropilin-1 (Rattus norvegicus), Q9QWJ9 (protein)
# chain: MERGLPLLCATLALALALAGAFRSDKCGGTIKIENPGYLTSPGYPHSYHPSEKCEWLIQAPEPYQRIMINFNPHFDLEDRDCKYDYVEVIDGENEGGRLWGKFCGKIAPSPVVSSGPFLFIKFVSDYETHGAGFSIRYEIFKRGPECSQNYTAPTGVIKSPGFPEKYPNSLECTYIIFAPKMSEIILEFESFDLEQDSNPPGGVFCRYDRLEIWDGFPEVGPHIGRYCGQKTPGRIRSSSGILSMVFYTDSAIAKEGFSANYSVLQSSISEDFKCMEALGMESGEIHSDQITASSQYGTNWSVERSRLNYPENGWTPGEDSYREWIQVDLGLLRFVTAVGTQGAISKETKKKYYVKTYRVDISSNGEDWITLKEGNKAIIFQGNTNPTDVVFGVFPKPLITRFVRIKPASWETGISMRFEVYGCKITDYPCSGMLGMVSGLISDSQITASNQGDRNWMPENIRLVTSRTGWALPPSPHPYINEWLQVDLGDEKIVRGVIIQGGKHRENKVFMRKFKIAYSNNGSDWKMIMDDSKRKAKSFEGNNNYDTPELRAFTPLSTRFIRIYPERATHSGLGLRMELLGCEVEVPTAGPTTPNGNPVDECDDDQANCHSGTGDDFQLTGGTTVLATEKPTIIDSTIQSEFPTYGFNCEFGWGSHKTFCHWEHDSHAQLRWRVLTSKTGPIQDHTGDGNFIYSQADENQKGKVARLVSPVVYSQSSAHCMTFWYHMSGSHVGTLRVKLHYQKPEEYDQLVWMVVGHQGDHWKEGRVLLHKSLKLYQVIFEGEIGKGNLGGIAVDDISINNHIPQEDCAKPTDLDKKNTEIKIDETGSTPGYEEGKGDKNISRKPGNVLKTLDPILITIIAMSALGVLLGAVCGVVLYCACWHNGMSERNLSALENYNFELVDGVKLKKDKLNPQSNYSEA
# B2: Thrombomodulin Lectin (Mus musculus) (protein)
# chain: LSALAKLQPTGSQCVEHECFALFQGPATFLDASQACQRLQGHLMTVRSSVAADVISLLLSQSSMDLGPWIGLQLPQGCDDPVHLGPLRGFQWVTGDNHTSYSRWARPNDQTAPLCGPLCVTVSTATEAAPGEPAWEEKPCETETQGFLCEFYFTASCRVDPIPVREDTKEEEGAGEPPVSPTPGSPTGPPSARPVLDEPRVPITQNPCPPLKECPPCAAPDLEGGPSVFIFPPKIKDVLMISLSPMVTCVVVDVSEDDPDVQISWFVNNVEVHTAQTQTHREDYNSTLRVVSALPIQHQDWMSGKAFACAVNNRALPSPIEKTISKPRGPVRAPQVYVLPPPAEEMTKKEFSLTCMITGFLPAEIAVDWTSNGRTEQNYKNTATVLDSDGSYFMYSKLRVQKSTWERGSLFACSVVHEGLHNHLTTKTISRSLGK
# Experiments:
# Assay in all cases: glycan array binding signal (z-score within array); higher = stronger binding
# Settings in all cases: glycan notation: IUPAC condensed, linker removed
# [1] = target: Neu5Gc(a2-6)GalNAc
# Method in brief: (§1)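 The binding signal is a Z-score computed within each array and averaged over linkers. Arrays of the same protein sequence at different concentrations or buffers were also averaged together. Data originate from 3228 arrays in the Consortium for Functional Glycomics database, kept only where the protein sequence was available.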
# [2] = target: Fuc(a1-2)Gal(b1-4)GlcNAc(b1-2)Man(a1-3)[Fuc(a1-2)Gal(b1-4)GlcNAc(b1-2)Man(a1-6)]Man(b1-4)GlcNAc(b1-4)GlcNAc
# Method in brief: as §1
# [3] = target: Fuc(a1-2)Gal(b1-4)GlcNAc(b1-6)GalNAc
# Method in brief: as §1
# [4] = target: Fuc(a1-2)Gal6S(b1-4)Glc
# Method in brief: as §1
# [5] = target: Fuc(a1-2)Gal6S(b1-4)Glc6S
# Method in brief: as §1
# [6] = target: Fuc(a1-2)[Gal(a1-3)]Gal(b1-4)GlcNAc(b1-2)Man(a1-3)[Fuc(a1-2)[Gal(a1-3)]Gal(b1-4)GlcNAc(b1-2)Man(a1-6)]Man(b1-4)GlcNAc(b1-4)GlcNAc
# Method in brief: as §1
# [7] = target: Fuc(a1-2)[Gal(a1-3)]Gal(b1-4)GlcNAc(b1-3)[Fuc(a1-2)[Gal(a1-3)]Gal(b1-4)GlcNAc(b1-6)]GalNAc
# Method in brief: as §1
# [8] = target: Fuc(a1-2)[Gal(a1-3)]Gal(b1-4)GlcNAc(b1-6)GalNAc
# Method in brief: as §1
# [9] = target: Fuc(a1-2)[Gal(a1-4)]Gal(b1-4)GlcNAc
# Method in brief: as §1
# [10] = target: Fuc(a1-2)[GalNAc(a1-3)]Gal
# Method in brief: as §1
# [11] = target: Fuc(a1-2)[GalNAc(a1-3)]Gal(b1-4)Glc
# Method in brief: as §1
# [12] = target: Fuc(a1-3)[Gal3S(b1-4)]GlcNAc
# Method in brief: as §1
# [13] = target: Fuc(a1-3)[GalNAc(b1-4)]GlcNAc
# Method in brief: as §1
# [14] = target: Gal(a1-3)Gal(b1-4)Glc
# Method in brief: as §1
# [15] = target: Gal(a1-3)GalNAc
# Method in brief: as §1
# [16] = target: Gal(a1-4)Gal(b1-4)GlcNAc(b1-3)Gal(b1-4)Glc
# Method in brief: as §1
# [17] = target: Gal(b1-3)Gal
# Method in brief: as §1
# [18] = target: Gal(b1-3)[Fuc(a1-4)]GlcNAc(b1-6)GalNAc
# Method in brief: as §1
# [19] = target: Gal(b1-4)GlcNAc(b1-2)Man(a1-3)[Gal(b1-4)GlcNAc(b1-2)Man(a1-6)][Gal(b1-4)GlcNAc(b1-4)]Man(b1-4)GlcNAc(b1-4)[Fuc(a1-6)]GlcNAc
# Method in brief: as §1
# [20] = target: Gal(b1-4)GlcNAc(b1-2)[Gal(b1-4)GlcNAc(b1-4)]Man(a1-3)[Gal(b1-4)GlcNAc(b1-2)Man(a1-6)]Man(b1-4)GlcNAc(b1-4)GlcNAc
# Method in brief: as §1
# [21] = target: Gal(b1-4)GlcNAc(b1-3)Gal(b1-4)GlcNAc(b1-2)Man(a1-3)[Gal(b1-4)GlcNAc(b1-3)Gal(b1-4)GlcNAc(b1-2)Man(a1-6)]Man(b1-4)GlcNAc(b1-4)[Fuc(a1-6)]GlcNAc
# Method in brief: as §1
# [22] = target: Gal(b1-4)GlcNAc6P
# Method in brief: as §1
# [23] = target: Gal6S(b1-4)Glc
# Method in brief: as §1
# [24] = target: GalNAc(b1-4)GlcNAc6S
# Method in brief: as §1
# [25] = target: GlcA(b1-6)Gal
# Method in brief: as §1
# [26] = target: GlcNAc(a1-3)Gal(b1-4)GlcNAc
# Method in brief: as §1
# [27] = target: GlcNAc(a1-4)Gal(b1-4)GlcNAc(b1-3)Gal(b1-4)[Fuc(a1-3)]GlcNAc(b1-3)Gal(b1-4)[Fuc(a1-3)]GlcNAc
# Method in brief: as §1
# [28] = target: GlcNAc(a1-6)Gal(b1-4)GlcNAc
# Method in brief: as §1
# [29] = target: GlcNAc(b1-2)Man(a1-3)[GlcNAc(b1-2)Man(a1-6)]Man(b1-4)GlcNAc(b1-4)[Fuc(a1-6)]GlcNAc
# Method in brief: as §1
# [30] = target: GlcNAc(b1-3)Gal(b1-4)GlcNAc(b1-3)Gal(b1-4)GlcNAc
# Method in brief: as §1
# [31] = target: GlcNAc(b1-3)Gal(b1-4)GlcNAc(b1-3)Gal(b1-4)GlcNAc(b1-2)[GlcNAc(b1-3)Gal(b1-4)GlcNAc(b1-3)Gal(b1-4)GlcNAc(b1-6)]Man(a1-6)[GlcNAc(b1-3)Gal(b1-4)GlcNAc(b1-3)Gal(b1-4)GlcNAc(b1-2)Man(a1-3)]Man(b1-4)GlcNAc(b1-4)[Fuc(a1-6)]GlcNAc
# Method in brief: as §1
# [32] = target: GlcNAc(b1-3)Gal(b1-4)GlcNAc(b1-3)Gal(b1-4)GlcNAc(b1-3)Gal(b1-4)GlcNAc(b1-3)Gal(b1-4)GlcNAc(b1-2)Man(a1-3)[GlcNAc(b1-3)Gal(b1-4)GlcNAc(b1-3)Gal(b1-4)GlcNAc(b1-3)Gal(b1-4)GlcNAc(b1-3)Gal(b1-4)GlcNAc(b1-2)Man(a1-6)]Man(b1-4)GlcNAc(b1-4)GlcNAc
# Method in brief: as §1
# [33] = target: GlcNAc(b1-4)GlcNAc(b1-4)GlcNAc(b1-4)GlcNAc(b1-4)GlcNAc
# Method in brief: as §1
# [34] = target: GlcNAc(b1-4)GlcNAc(b1-4)GlcNAc(b1-4)GlcNAc(b1-4)GlcNAc(b1-4)GlcNAc
# Method in brief: as §1
# [35] = target: GlcNAc6S(b1-3)Gal(b1-4)GlcNAc
# Method in brief: as §1
# [36] = target: Man(a1-2)Man(a1-2)Man(a1-3)Man
# Method in brief: as §1
# [37] = target: Neu5Ac(a2-3)Gal(b1-3)GlcNAc(b1-2)[Neu5Ac(a2-3)Gal(b1-3)GlcNAc(b1-4)]Man(a1-6)[Neu5Ac(a2-3)Gal(b1-3)GlcNAc(b1-2)Man(a1-3)]Man(b1-4)GlcNAc(b1-4)GlcNAc
# Method in brief: as §1
# [38] = target: Neu5Ac(a2-3)Gal(b1-3)GlcNAc(b1-3)Gal(b1-3)GlcNAc
# Method in brief: as §1
# [39] = target: Neu5Ac(a2-3)Gal(b1-4)GlcNAc(b1-2)Man
# Method in brief: as §1
# [40] = target: Neu5Ac(a2-3)[GalNAc(b1-4)]Gal(b1-4)GlcNAc(b1-3)GalNAc
# Method in brief: as §1
# [41] = target: Neu5Ac(a2-6)Gal(b1-4)GlcNAc(b1-2)Man(a1-3)[Man(a1-6)]Man(b1-4)GlcNAc(b1-4)GlcNAc
# Method in brief: as §1
# [42] = target: Neu5Ac(a2-6)Gal(b1-4)GlcNAc(b1-2)Man(a1-3)[Neu5Ac(a2-3)Gal(b1-4)GlcNAc(b1-2)Man(a1-6)]Man(b1-4)GlcNAc(b1-4)GlcNAc
# Method in brief: as §1
# [43] = target: Neu5Ac(a2-6)Gal(b1-4)GlcNAc(b1-2)[Neu5Ac(a2-6)Gal(b1-4)GlcNAc(b1-6)]Man(a1-6)[Neu5Ac(a2-6)Gal(b1-4)GlcNAc(b1-2)Man(a1-3)][GlcNAc(b1-4)]Man(b1-4)GlcNAc(b1-4)GlcNAc
# Method in brief: as §1
# [44] = target: Neu5Ac(a2-6)GalNAc(b1-4)GlcNAc
# Method in brief: as §1
# [45] = target: Neu5Ac(a2-8)Neu5Ac(a2-3)Gal(b1-3)GalNAc(b1-4)[Neu5Ac(a2-3)]Gal(b1-4)Glc
# Method in brief: as §1
# [46] = target: Neu5Ac(a2-8)Neu5Ac(a2-3)Gal(b1-3)GalNAc(b1-4)[Neu5Ac(a2-8)Neu5Ac(a2-3)]Gal(b1-4)Glc
# Method in brief: as §1
# [47] = target: Neu5Ac(a2-8)Neu5Ac(a2-3)[Gal(b1-3)GalNAc(b1-4)]Gal(b1-4)Glc
# Method in brief: as §1
# [48] = target: Neu5Ac(a2-8)Neu5Ac(a2-8)Neu5Ac(a2-3)Gal(b1-4)Glc
# Method in brief: as §1
# [49] = target: Neu5Ac(b2-6)GalNAc
# Method in brief: as §1
# [50] = target: Neu5Gc(a2-3)Gal(b1-3)GlcNAc
# Method in brief: as §1
binder,measurement,setting,value
B1,glycan array binding signal (z-score),[1],-0.331
B2,glycan array binding signal (z-score),[2],0.621
same,glycan array binding signal (z-score),[3],2.73
same,glycan array binding signal (z-score),[4],2.72
same,glycan array binding signal (z-score),[5],0.784
same,glycan array binding signal (z-score),[6],2.81
same,glycan array binding signal (z-score),[7],2.22
same,glycan array binding signal (z-score),[8],0.082
same,glycan array binding signal (z-score),[9],0.651
same,glycan array binding signal (z-score),[10],0.693
same,glycan array binding signal (z-score),[11],-0.508
same,glycan array binding signal (z-score),[12],-0.275
same,glycan array binding signal (z-score),[13],0.174
same,glycan array binding signal (z-score),[14],0.642
same,glycan array binding signal (z-score),[15],-0.598
same,glycan array binding signal (z-score),[16],0.021
same,glycan array binding signal (z-score),[17],2.2
same,glycan array binding signal (z-score),[18],-0.03
same,glycan array binding signal (z-score),[19],0.267
same,glycan array binding signal (z-score),[20],2.75
same,glycan array binding signal (z-score),[21],1.18
same,glycan array binding signal (z-score),[22],2.7
same,glycan array binding signal (z-score),[23],-1.09
same,glycan array binding signal (z-score),[24],0.18
same,glycan array binding signal (z-score),[25],1.32
same,glycan array binding signal (z-score),[26],-1.21
same,glycan array binding signal (z-score),[27],0.73
same,glycan array binding signal (z-score),[28],1.09
same,glycan array binding signal (z-score),[29],-0.281
same,glycan array binding signal (z-score),[30],-0.268
same,glycan array binding signal (z-score),[31],2.07
same,glycan array binding signal (z-score),[32],0.151
same,glycan array binding signal (z-score),[33],-1.3
same,glycan array binding signal (z-score),[34],1.17
same,glycan array binding signal (z-score),[35],0.319
same,glycan array binding signal (z-score),[36],-0.544
same,glycan array binding signal (z-score),[37],0.153
same,glycan array binding signal (z-score),[38],-1.59
same,glycan array binding signal (z-score),[39],-1.13
same,glycan array binding signal (z-score),[40],2.15
same,glycan array binding signal (z-score),[41],2.04
same,glycan array binding signal (z-score),[42],-0.553
same,glycan array binding signal (z-score),[43],0.307
same,glycan array binding signal (z-score),[44],-1.18
same,glycan array binding signal (z-score),[45],1.68
same,glycan array binding signal (z-score),[46],-0.913
same,glycan array binding signal (z-score),[47],0.046
same,glycan array binding signal (z-score),[48],3.06
same,glycan array binding signal (z-score),[49],1.37
same,glycan array binding signal (z-score),[50],-0.635
